This is part of a sample that, as a whole, favours compounds with a hit. Of some 83,000 tested, about 20% had one in any assay.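 Cells were grown in 96-well plates and exposed to the test compound at a single concentration for 48 hours; results are reported as percent growth, with values below 10 considered active.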 A number with no mark means an inactive call. Active and inactive are the calls of the source.

What all share (experiment): NCI-60 one-dose screen, 48 h (100 = growth as untreated, 0 = no growth, -100 = all killed)
Common to all, as to conditions: 10 µM unless noted

Test [1] deals with K-562 leukemia.
For test [2], the system named is MALME-3M melanoma.
Test [3] concerns MDA-MB-231 breast.
Test [4] has as its system RXF 393 renal.
For test [5], the system named is SF-268 CNS.
Test [6] deals with SF-295 CNS.
The subject of test [7] is SF-539 CNS.
Test [8] deals with UACC-257 melanoma.
In test [9] the test system is M14 melanoma.
In test [10] the test system is HCT-15 colon.
The test system of test [11] is SNB-75 CNS.
The test system of test [12] is SNB-19 CNS.
Test [13] has as its system U251 CNS.
The test system of test [14] is PC-3 prostate.
Test [15] relates to SK-MEL-5 melanoma.
Test [16] relates to UACC-62 melanoma.
The test system of test [17] is LOX IMVI melanoma.
For test [18], the system named is SK-MEL-28 melanoma.
In test [19] the test system is HT29 colon.

Consider `COCCn1c(Nc2ccc(C(=O)NO)cc2)nc2ccccc21`, for which the growth in test [1] is 34.6%; in test [2], 30.6%; in test [3], 81.5%; in [4] it was 39.1%; in test [5], 82.3%; in [6], 61.9%. Also, the growth is 62% in [7]; 27.8% in test [8]; 51.6% in test [9]; 74.9% in test [10]; 22.1% in test [11]; 69.6% in [12]. For the same compound, the growth in test [13] was 61.4%; in [14], 69.5%; in test [15], 47.4%; in test [16], 25.8%; in [17], 73.6%; in test [18], 61.3%.

For the compound `CC1CN(CCCOC(=O)Nc2ccc(Cl)cc2)CCN1C(C)(C)C` (stereo not drawn), the growth is 90.8% in [1]; 102% in test [2]; 102% in test [3]; 126% in test [4]; 106% in [5]; 107% in test [6]. Moreover, the growth in test [7] was 125%; in test [8], 108%; in [9], 99.7%; in test [10], 114%; in test [19] it was 104%; in test [11], 114%. The growth in [12] was 98.1%; in [13], 108%; in test [15], 97.6%; in test [16], 84.8%; in test [17] it was 91.9%; in [18], 106%.

Take `COC(=O)c1ccc(NC(N)=NCCC(C)(C)c2ccc(C(F)(F)F)cc2)nc1`: the growth in test [1] is 1.24% (active); in test [2] it was -30.9% (active); in test [3] it was 42.7%; in [4], 58.7%; in test [6] it was 29.5%; in [7] it was 79.3%. In addition, the growth is 38.8% in [8]; -40% (active) in test [9]; 37.8% in test [10]; 11.6% in test [19]; 67.3% in test [11]; 59.9% in test [12]. Moreover, the growth was 30.5% in test [13]; 36% in test [14]; -85.4% (active) in test [15]; 55.2% in [16]; -77.3% (active) in [17]; 35.2% in [18].

Turning to `COc1cc(C2=NOC(c3cc(OC)c(OC)c(OC)c3)C2)ccc1OCCCCOc1cc2c(cc1OC)C(=O)N1CCC[C@H]1C=N2` (stereo partly drawn), the growth in test [1] was 7.5% (active); in test [2], -72.2% (active); in test [3], 12.3%; in [4], -79% (active); in [5] it was -29.5% (active); in test [6], 13.4%. The growth is -89.6% (active) in [7]; 13.7% in test [8]; -43.7% (active) in test [9]; 4.27% (active) in test [10]; -12.3% (active) in [19]; -87.7% (active) in [11]. Moreover, the growth in test [12] was -9.51% (active); in test [13] it was -9.51% (active); in test [14], -2.09% (active); in [15], -85.3% (active); in [16] it was -76.6% (active); in test [17], -68.6% (active). Moreover, the growth in test [18] is -66.1% (active).

On to `COC(=O)c1cc(Cl)cc([N+](=O)[O-])c1O`, for which the growth in test [1] is 68.9%; in test [2], 114%; in test [3], 123%; in test [4], 97.1%; in test [5], 112%; in test [6], 101%. Further, the growth in [7] is 107%; in [8], 100%; in [9], 94.9%; in test [10] it was 109%; in [19], 110%; in [11], 97.2%. Also, the growth in test [13] was 112%; in test [15] it was 106%; in test [16], 110%; in [17] it was 114%; in test [18] it was 120%.

`COc1ccc(CCN2COc3c([C@@H](C)CCC=C(C)C)ccc(C)c3C2)cc1OC`: the growth in [1] is 13.1%; in [2], 48%; in test [3], 57%; in [4], 63.9%; in [6], 43.1%; in test [7] it was 80.5%. In addition, the growth in test [8] is 48.1%; in test [9], 11.5%; in test [10], 29.5%; in [19], 8.29% (active); in [11], 62.8%; in test [12] it was 83.3%. The growth in test [13] was 49.8%; in test [14], 47.6%; in test [15], 18.2%; in test [16] it was 65.5%; in test [17] it was 64.3%; in test [18], 69.4%.

With `c1ccc(C2=Nc3ccccc3SC2)cc1`, the growth in [1] is 124%; in [2] it was 99.3%; in [3], 101%; in test [4], 129%; in [6], 97.2%; in test [7] it was 103%. Besides, the growth in test [8] is 105%; in test [9] it was 103%; in test [10] it was 105%; in [19] it was 109%; in test [11] it was 77.6%; in test [12], 109%. Further, the growth is 94.9% in [13]; 66.4% in [14]; 105% in [15]; 96.7% in test [16]; 90.4% in test [17]; 109% in [18].

Regarding `Nc1cccc(S(=O)(=O)c2cccc(N)c2)c1`, the growth in [1] was 10.5%; in test [2] it was 115%; in [3], 105%; in test [4] it was 138%; in test [5] it was 107%; in test [6], 100%. For the same compound, the growth in test [7] was 113%; in [8], 119%; in [9], 107%; in [10], 114%; in test [19], 110%; in test [11], 88.3%. The growth is 133% in [12]; 113% in test [13]; 92% in [14]; 113% in [15]; 102% in test [16]; 104% in [17]. Also, in [18], the growth is 126%.

As for `CCCCCCCCCC1=NC(C)(C)CN1C(C)(C)CO`, the growth was -25.3% (active) in test [1]; 106% in test [2]; 88.1% in test [3]; 167% in test [4]; 94% in test [5]; 122% in test [6]. For the same compound, the growth in test [7] was 87.3%; in test [8], 121%; in [9], 113%; in test [10], 82.2%; in test [19], 49.2%; in test [11] it was 102%. Also, the growth in test [12] is 92.1%; in test [13], 82.6%; in [14], 83.8%; in test [15], 84%; in [16], 98.8%; in test [17] it was 85.6%. Moreover, the growth in test [18] was 131%.

Regarding `COc1ccc(C(=O)C(CN(C)C)c2ccccc2)cc1` (stereo not drawn), the growth is 12.6% in test [1]; 45% in test [2]; 33.4% in [3]; 18.6% in [4]; 54.3% in [6]; 14.2% in [7]. For the same compound, the growth was 2.45% (active) in test [8]; -63% (active) in test [9]; -49.3% (active) in [10]; 19.1% in test [19]; 25.1% in [11]; 91.2% in test [12]. Further, the growth was 31.6% in test [13]; 52.4% in test [14]; 43.7% in [15]; 33.8% in [16]; 10.3% in test [17]; -44.9% (active) in test [18].

For the compound `CCCCOc1ncnc2nc[nH]c12`, the growth was 95.4% in [1]; 103% in test [2]; 115% in test [3]; 97.7% in test [4]; 110% in [6]; 102% in test [7]. Also, the growth in test [8] was 101%; in test [9] it was 106%; in test [10] it was 108%; in [19], 96.3%; in test [11], 95.7%; in test [13] it was 106%. In addition, the growth in test [14] was 107%; in test [15], 105%; in [16], 104%; in [17] it was 103%; in test [18] it was 111%.

Consider `COc1cc(-c2nc(-c3nc4cc(C(=O)c5ccccc5)ccc4[nH]3)cc3c2[nH]c2ccccc23)cc(OC)c1OC`, for which the growth in [1] was 80.3%; in test [2] it was 102%; in test [3] it was 86.4%; in [4], 93.8%; in [5], 99.5%; in test [6] it was 77.1%. Also, the growth in test [7] is 80.6%; in [8], 109%; in [9] it was 85.8%; in test [10], 83.1%; in [19] it was 104%; in test [11], 71.5%. Further, the growth in test [12] is 103%; in test [13], 82%; in test [14] it was 65.8%; in [15], 75.2%; in [16], 76%; in test [17], 85.2%. Moreover, the growth in test [18] was 102%.

For the origin of these results see PubChem BioAssay (NCI).
